Laboratory results reported in PubChem BioAssay (NCI).
The panel holds about 83,000 compounds, 20% with a hit somewhere; the sample as a whole holds those more often.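 Values shown are percent growth following 48 h exposure of cells in 96-well plates to a single concentration of compound; below 10 was considered active.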 Unmarked numbers belong to inactive results. The source made the active and inactive calls.

Legend:
Assay in all cases: NCI-60 one-dose screen, 48 h (100 = growth as untreated, 0 = no growth, -100 = all killed)
Details in all cases: 10 µM unless noted
NCI-H23 lung = test system: NCI-H23 lung
NCI-H322M lung = test system: NCI-H322M lung
HOP-62 NSCLC = test system: HOP-62 NSCLC
NCI-H460 lung = test system: NCI-H460 lung
HOP-92 NSCLC = test system: HOP-92 NSCLC
NCI-H522 lung = test system: NCI-H522 lung
A549/ATCC NSCLC = test system: A549/ATCC NSCLC
786-0 renal = test system: 786-0 renal
COLO 205 colon = test system: COLO 205 colon
DU-145 prostate = test system: DU-145 prostate
K-562 leukemia = test system: K-562 leukemia
MALME-3M melanoma = test system: MALME-3M melanoma
MDA-MB-231 breast = test system: MDA-MB-231 breast
RXF 393 renal = test system: RXF 393 renal
SF-268 CNS = test system: SF-268 CNS
SF-295 CNS = test system: SF-295 CNS
SF-539 CNS = test system: SF-539 CNS
UACC-257 melanoma = test system: UACC-257 melanoma
M14 melanoma = test system: M14 melanoma
HCT-15 colon = test system: HCT-15 colon

Structure (SMILES) | growth (NCI-H23 lung) | growth (NCI-H322M lung) | growth (HOP-62 NSCLC) | growth (NCI-H460 lung) | growth (HOP-92 NSCLC) | growth (NCI-H522 lung) | growth (A549/ATCC NSCLC) | growth (786-0 renal) | growth (COLO 205 colon) | growth (DU-145 prostate) | growth (K-562 leukemia) | growth (MALME-3M melanoma) | growth (MDA-MB-231 breast) | growth (RXF 393 renal) | growth (SF-268 CNS) | growth (SF-295 CNS) | growth (SF-539 CNS) | growth (UACC-257 melanoma) | growth (M14 melanoma) | growth (HCT-15 colon)
CCOC(=O)c1cc2c(n1Cc1ccccc1OC)-c1oncc1CCC2 | 45.3% | 86% | 45.3% | 18.4% | 57% | 19.2% | 36.6% | 49.6% | 2.53% (active) | 33.2% | 10.5% | 20.7% | 53% | 5.36% (active) | 57.6% | 17% | 3.92% (active) | 50.4% | 35% | 30.9%
O=C(CSc1nc2ccccc2c(=O)n1-c1ccccc1)Nc1ccc(C(=O)/C=C/c2ccc(Cl)cc2)cc1 | 93.4% | 101% | 107% | 100% | 97.1% | 85.3% | 97% | 102% | 108% | 109% | 90.8% | 95.5% | 93.3% | 127% | 115% | 105% | 113% | 89.6% | 101% | 98.1%
O=C(Nc1ccccc1O)c1ccc(-c2ccc(Cl)cc2Cl)o1 | 85% | 101% | 93.7% | 98.2% | 80.4% | 91.4% | 102% | 88.2% | 90.7% | 91% | 47.1% | 71.4% | 80.4% | 79.7% | 77.1% | 68.4% | 115% | 106% | 90% | 95.9%
CCOC(=O)c1cc2c(n1Cc1cc(OC)cc(OC)c1)-c1oncc1CCC2 | 23.7% | 28% | 50.4% | 6.91% (active) | 57.5% | -19.1% (active) | 26.6% | 41.9% | -54.8% (active) | 15.6% | 7.66% (active) | 8.25% (active) | 15.5% | 18.6% | 33.5% | -16.6% (active) | 2.3% (active) | 52.9% | 25.3% | 24.2%
NCCOc1ncccc1/C=C1\c2ccccc2-c2ccc(F)cc21 | -6.99% (active) | 48.4% | 11.1% | -33.3% (active) | 29.8% | 37.7% | -51.9% (active) | 6.26% (active) | -30.1% (active) | 7.83% (active) | 3.28% (active) | 32.3% | 34.7% | 25.2% | 23.2% | 2.01% (active) | 11.5% | 67.6% | 25.2% | 3.22% (active)
Cc1cc(OC(=O)c2ccc([N+](=O)[O-])cc2)nc2[nH]c(=O)sc12 | 103% | 110% | 111% | 105% | 105% | 96.8% | 103% | 104% | 116% | 111% | 102% | 107% | 103% | 108% | 97.5% | 103% | 98.5% | 104% | 102% | 103%
O=c1oc2ccc(-c3ccc(F)cc3F)cc2c(=O)n1-c1cccc(C(F)(F)F)c1 | 1.75% (active) | 4.41% (active) | 3.5% (active) | 4.14% (active) | -26.6% (active) | -10.7% (active) | 7.26% (active) | 0.874% (active) | 17.9% | 20.1% | 10.9% | -24% (active) | -16% (active) | -8.07% (active) | 12.7% | -0.824% (active) | 9.91% (active) | -14.2% (active) | 18.3% | 13%
CCOC(=O)c1sc(-c2ccc(OS(=O)(=O)C[C@]34CCC(CC3=O)C4(C)C)c(C=O)c2)nc1C | 28.5% | 50.4% | 8.26% (active) | -1.32% (active) | 38.4% | 1.5% (active) | 15.4% | 27.4% | -34.9% (active) | 21.3% | 7.5% (active) | 38.1% | 19.7% | 52.9% | 15% | 26.2% | 43.2% | 4.31% (active) | 3.97% (active) | 5.75% (active)
O=C(Nc1ccc(Cl)cc1F)c1cc(I)ccc1O | 12.1% | 17.8% | 21.9% | 15.7% | -24.6% (active) | -9.32% (active) | 17.6% | 77.2% | 106% | 31.9% | 14.9% | -1.76% (active) | 52.8% | 14.8% | 17.1% | 48.4% | 16.4% | 21.9% | 27.9% | 25.4%
O=C(/C=C/c1cccc(Cl)c1)OCc1ccc2cc1OCC#C/C=C\C#CCO2 | 102% | 91.1% | 100% | 104% | 150% | 83.2% | 90.5% | 100% | 106% | 119% | 81.9% | 99.7% | 90.7% | 101% | 106% | 109% | 100% | 88.8% | 103% | 102%
COc1ccc(Cn2c(Br)c3c(c2-c2cc(OC)c(OC)c(OC)c2)CCc2sc(NC(=O)c4ccc(OC)cc4)nc2-3)cc1 | 91.9% | 69.3% | 106% | 98% | 89.1% | 85.4% | 94.2% | 89.8% | 107% | 102% | 84.6% | 86.1% | 87.1% | 91.9% | 78.6% | 67.8% | 100% | 116% | 97.4% | 98.3%
CCOC(=O)c1sc(-c2ccc(OS(=O)(=O)c3ccccc3[N+](=O)[O-])c(C=O)c2)nc1C | 50.6% | 58.4% | 117% | 91.2% | 65.6% | 18.8% | 82.3% | 80.3% | 117% | 78.1% | 12.8% | 37.8% | 84% | 108% | 46.6% | 107% | 76.6% | 49.5% | 5.91% (active) | 6.3% (active)
COc1ccc(C2C3=C(COC3=O)N(CCO)c3cc4c(cc32)CCC4)cc1 (stereo not given) | 87.2% | 96.2% | 51.5% | 25.9% | 70.8% | 37.8% | 46.6% | 54.8% | 52.1% | 78.5% | 24% | 64.7% | 70.9% | 30.5% | 74.5% | 16.3% | 57.2% | 57.1% | 38% | 37.3%
O=c1oc2ccc(Cl)cc2c(=O)n1-c1ccc(I)cc1F | 2.29% (active) | 6.37% (active) | 0.787% (active) | 2.33% (active) | -16.5% (active) | -15.5% (active) | 7.89% (active) | 2.82% (active) | 53% | 15.6% | 7.73% (active) | -29.2% (active) | -20.5% (active) | -5.52% (active) | 8.08% (active) | -57.8% (active) | 2.55% (active) | -16.9% (active) | 2.42% (active) | 3.56% (active)
COc1cc(C=C2C(=O)N(C)C(=O)N(C)C2=O)cc(CN2CCCCC2)c1O | 96.6% | 102% | 93.1% | 108% | 101% | 94.3% | 100% | 95.5% | 111% | 104% | 96.4% | 93.3% | 98.1% | 116% | 94.1% | 104% | 100% | 104% | 102% | 104%
